Activity calls are given as the source filed them. Rule for the calls: active = hit-call score of the fitted dose curve at least 0.9, where 1 is the maximum; inactive = score below 0.9.
Assay: ATG_GATA_CIS: Attagene CIS-FACTORIAL HepG2 Assay for human GATA Binding Protein (AID 2282944)
Settings: HepG2 GATA cis-element reporter, Attagene multiplex mRNA; actives raise or lower the signal
Procedure: ATG_CIS is a cell-based, multiplexed-readout assay that uses HepG2, a human liver cell line, with measurements taken at 24 hours after chemical dosing in a 24-well plate.ATG_GATA_CIS is one of 52 assay component(s) measured or calculated from the ATG_CIS assay. It is designed to make measurements of mRNA induction, a form of inducible reporter, as detected with fluorescence intensity signals by Reverse transcription polymerase chain reaction (RT-PCR) and Capillary electrophoresis technology.Data from the assay component ATG_GATA_CIS was analyzed into 1 assay endpoint. This assay endpoint, ATG_GATA_CIS, was analyzed with bidirectional fitting relative to DMSO as the negative control and baseline of activity. Using a type of inducible reporter, measures of mRNA for gain or loss-of-signal activity can be used to understand the reporter gene at the transcription factor-level as they relate to the gene GATA1. Furthermore, this assay endpoint can be referred to as a primary readout, because this assay has produced multiple assay endpoints where this one serves a reporter gene function. To generalize the intended target to other relatable targets, this assay endpoint is annotated to the dna binding intended target family, where the subfamily is GATA proteins.
Human liver HepG2 cells are transiently transfected with multiple reporter transcription units (MRTUs) in 6-well plates using FuGene 6 reagent (Roche; 3 ml FuGene/1 mg DNA). The MRTU constructs are regulated by a cis-regulating element (promoter). […] A major difference between the CIS and TRANS system is that in CIS activities of endogenous TFs are measured, whereas the TRANS assay evaluates changes in activities of exogenous, chimeric NR-Gal4 proteins. […] At the end of 24 hour incubation, total RNA was isolated using TriZol reagent (Invitrogen). The isolated RNA is then reverse-transcribed using oligo(dT) primer and Mo-MLV reverse transcriptase (Invitrogen) with DNAse I (Ambion) treatment for 30 min. The one-tenth of the produced cDNA was amplified by PCR using Taq DNA polymerase (Invitrogen) and two reporter sequence-specific primers. The PCR products were fluorescently labeled by primer extension with 6-arboxyfluorescein (6-FAM) 5'-labeled reporter sequence-specific primer (2 min at 95 C, 20 s at 68 C and 10 min at 72 C) and these products were digested with 5U of HpaI (New England Biolabs) for 2h at 37 C. The fragments were purified using Qiaquick PCR columns (Qiagen), analyzed on an ABI 3130xL genetic analyzer (Applied Biosystems) with peak positions identified by using a set of X-rhodamine (ROX)-labeled MapMarker1000 molecular weight standards (BioVentures). The raw capillary electrophoresis data was processed using Attagraph software (Attagene).

Structure (SMILES)	outcome	AC50
CCOC(=O)c1ccccc1C	inactive	
CC1=CP(=O)(c2ccccc2)CC1 (stereo not given)	inactive	
C=CC(=O)NC(C)(C)C	inactive	
CCCCCCCCCCCCCc1ccccc1	inactive	
CC(C)(CO)C(O)C(=O)NCCCO (stereo not given)	inactive	
COc1ccc(C(=O)/C(Br)=C\C(=O)O)cc1	inactive	
O=C(C=Cc1ccccc1)OCCc1ccccc1	inactive	
CCCCOCCOCCOC(C)=O	inactive	
CC(C)(O)Cc1ccccc1	inactive	
O=C(Cl)c1c(Cl)c(Cl)c(C(=O)Cl)c(Cl)c1Cl	inactive	
COc1cc(O)c(C(=O)c2ccccc2)cc1S(=O)(=O)O	inactive	
c1ccc2cnccc2c1	inactive	
COC(C=C(C)CCC=C(C)C)OC	inactive	
CCNc1nc(NC(C)(C)C)nc(OC)n1	inactive	
CCCCCCCCCC[N+](C)(CCCCCCCCCC)CCC[Si](OC)(OC)OC		14.1 µM (active)
Nc1ncnc2nc[nH]c12	inactive	
CC1=CC=C(C(C)C)CC1	inactive	
Cc1c[nH]c(=O)[nH]c1=O	inactive	
CCCCCCCCCCCCc1ccc(O)cc1	inactive	
Cc1ccccc1CCO	inactive	

Structure (SMILES)	outcome	AC50
O=C(O)/C=C/c1ccccc1	inactive	
Nc1ccc(C(=O)O)cc1	inactive	
CC(C)CCOCc1ccccc1	inactive	
CCN1CN(CC)CN(CC)C1	inactive	
O=c1c(O)c(-c2ccc(O)cc2O)oc2cc(O)cc(O)c12	inactive	
Nc1ccc(Cl)c(N)c1	inactive	
CCN1CCCC1=O	inactive	
CCc1cccc(C)c1N	inactive	
[Cl][Eu]([Cl])[Cl]	inactive	
CC(C)=CCl	inactive	
COCC(=O)O	inactive	
Cc1cc(=O)[nH]c(=O)[nH]1	inactive	
CC1OC(=O)C(C)OC1=O (stereo not given)	inactive	
CC(C)(C)C1CCC(=O)CC1	inactive	
CC1CC(=O)CC(C)(C)C1 (stereo not given)	inactive	
C=C[Si](OCCOC)(OCCOC)OCCOC	inactive	
O=C1c2ccccc2C(=O)c2cc(S(=O)(=O)O)ccc21	inactive	
C=CCNCC=C	inactive	
CCCCOC(=O)C(C)CC (stereo not given)	inactive	
CC1=NN(c2ccc(S(=O)(=O)O)cc2)C(=O)C1N=Nc1ccccc1 (stereo not given)	inactive	

Source: PubChem BioAssay (EPA / NIEHS)
